Compound activity: PubChem BioAssay, National Center for Advancing Translational Sciences (NCATS)
Hits are enriched below; roughly 8.5% of the tested compounds scored in any of these assays.
GoLoco inh red = inhibitors of human Gai1-RGS12 GoLoco interaction (red fluorophore). 0.44% of 230,000 active. Potency, µM (top dose mostly 61.6 µM), actives largely listed as inhibitors. Gai1:RGS12 GoLoco peptide FP, rhodamine, 10 min. P63096; active = well fitted inhibition curve with a large enough effect, not every such curve was filed as active; inactive = no such curve, though single readings can be large or run the other way; also: nearly all actives have a fitted effect of over 30% in size
Sfp PPTase inh = Sfp phosphopantetheinyl transferase inhibition; Q9F4F7; Biochemical Sfp PPTase activity, qHTS; Potency, µM, hits mostly inhibitors; 3.5% of 310,000 active; AID 1490; active = well fitted curve in the direction sought with a large enough effect; inconclusive = small, poorly fitted or top-dose-only effect, or another doubt; inactive = no such curve, though single readings can be large; an effect the other way counts as inactive or inconclusive;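 also: the enzyme is Sfp with the accession as filed and its product quenches rhodamine fluorescence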
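Sfp 15 nM + cpd, 15 min RT; start w/ rhodamine-CoA 5 uM, BHQ-2-YbbR 12.5 uM (final); 50 mM Hepes pH 7.6, 10 mM MgCl2, 0.01% NP-40, 0.01% BSA; read 525/598 nm at 0 and 30 min.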
KDM4E inh = JMJD2E (human) inhibition | JMJD2E catalytic domain, FDH-coupled NADH fluorescence (FDH is formaldehyde dehydrogenase) | 1.6% of 230,000 active | B2RXH2 | Potency, µM (doses to about 57.1 µM), hits mostly inhibitors; also: nearly all actives have a fitted effect of over 50% in size
ALDH1A1 inh = blocks purified human ALDH1A1 activity; AID 1030; P00352; Purified ALDH1A1, NADH fluorescence, propionaldehyde substrate; 7.3% of 220,000 active; Potency, µM (doses to about 75.3 µM), hits mostly inhibitors
Target sequence (P00352 whole entry, looked up): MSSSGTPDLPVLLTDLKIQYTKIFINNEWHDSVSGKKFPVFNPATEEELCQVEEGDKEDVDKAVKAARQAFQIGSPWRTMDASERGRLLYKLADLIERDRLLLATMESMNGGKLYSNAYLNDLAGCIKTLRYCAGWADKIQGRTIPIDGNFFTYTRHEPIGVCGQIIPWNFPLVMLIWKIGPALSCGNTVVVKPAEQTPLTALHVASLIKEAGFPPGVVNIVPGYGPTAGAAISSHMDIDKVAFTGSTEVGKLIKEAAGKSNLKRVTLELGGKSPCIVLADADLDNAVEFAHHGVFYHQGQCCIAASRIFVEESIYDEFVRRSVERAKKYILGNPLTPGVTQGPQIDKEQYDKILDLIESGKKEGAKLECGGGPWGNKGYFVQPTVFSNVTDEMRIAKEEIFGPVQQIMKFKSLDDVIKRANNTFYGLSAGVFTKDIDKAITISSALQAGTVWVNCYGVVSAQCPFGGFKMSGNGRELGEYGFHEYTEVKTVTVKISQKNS
FBPA coupling cs = coupling enzyme interference in Giardia aldolase counter-screen | coupling enzyme system counterscreen, AmpLite Red fluorescence | activity change, negative = inhibition, % at 58.2 µM, hits read low | 0.67% of 290,000 active; in the data active = activity change below about -30%
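Fluorescence at 525 nm excitation and 598 nm emission measured inhibition of the coupled detection system without aldolase. Compounds (at 57.5 uM final) were preincubated 10 min at room temperature with coupling enzyme reagent before a 20 min substrate/AmpLite Red step.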
NPSR antagonist = antagonists of human neuropeptide S receptor cAMP signaling. CHO-NPSR cells, cAMP TR-FRET, antagonist mode. 1% of 220,000 active. Potency, µM (highest dose often 38.3 µM), usual class: inhibitors. AID 1461; active = well fitted curve in the direction sought with a large enough effect; inconclusive = small, poorly fitted or top-dose-only effect, or another doubt; inactive = no such curve, though single readings can be large; an effect the other way counts as inactive or inconclusive; also: nearly all actives have a fitted effect of over 50% in size
Large screens that a line does not name were inactive. Unless noted, calls follow the shape of the dose curve; as a rule, active = well fitted inhibition curve with a large enough effect (not every such curve was filed as active); inconclusive = small, poorly fitted or top-dose-only effect, or another doubt; inactive = no such curve, though single readings can be large or run the other way.

Cc1ccc(CC(=O)N2CCN(c3ccc([N+](=O)[O-])cc3)CC2)cc1	none (no result: GoLoco inh red, KDM4E inh, ALDH1A1 inh, NPSR antagonist)
CCC(=O)O[C@]1(C(=O)CCl)[C@@H](C)C[C@H]2[C@@H]3CCC4=CC(=O)C=C[C@]4(C)[C@@]3(F)[C@@H](O)C[C@@]21C	NPSR antagonist 2µM
COC(=O)CCCC(=O)N1CCC(CCC(=O)NC2CC2)CC1	none (no result: GoLoco inh red, KDM4E inh, ALDH1A1 inh, NPSR antagonist)
Cc1ccccc1N1CCN(S(=O)(=O)c2nnc(NC(=O)c3ccco3)s2)CC1	none (no result: GoLoco inh red, KDM4E inh, ALDH1A1 inh, NPSR antagonist)
O=C1C(Nc2ccccc2)=C/C(=N/S(=O)(=O)c2cccs2)c2ccccc21	Sfp PPTase inh inconclusive, KDM4E inh inconclusive, ALDH1A1 inh inconclusive, FBPA coupling cs -37.9
Cc1cccc(-n2nc3c(c2NC(=O)C(C)C)CSC3)c1	none (no result: GoLoco inh red, KDM4E inh, ALDH1A1 inh, NPSR antagonist)
O=C(N/N=C/c1cn(Cc2ccccc2)c2ccccc12)c1cc(O)cc(O)c1	none (no result: GoLoco inh red, KDM4E inh, ALDH1A1 inh, NPSR antagonist)
S=C1NCN(Cc2ccco2)CN1	none (no result: ALDH1A1 inh)
COc1ccc(-n2c3c(cc(C(=O)NNc4ccccc4)c2=O)C(=O)CC(C)(C)C3)cc1	ALDH1A1 inh inconclusive
COc1ccccc1CNC(=O)c1cccs1	none
CC(C)C(NC(=O)CN(c1cccc(F)c1)S(C)(=O)=O)C(C)C	ALDH1A1 inh 35µM
O=C(Cc1nc2ccccc2[nH]1)c1ccc([N+](=O)[O-])cc1	Sfp PPTase inh 16µM, KDM4E inh inconclusive, ALDH1A1 inh 18µM
CC(=O)Oc1ccc(C(=O)Nc2ccccc2C(=O)Nc2ccc(C(=O)O)cc2)cc1	none (no result: GoLoco inh red, KDM4E inh, ALDH1A1 inh, NPSR antagonist)
O=C(CCCOc1ccc(Cl)cc1)N1CCCCCC1	Sfp PPTase inh inconclusive, ALDH1A1 inh 7.94µM, NPSR antagonist inconclusive
N#C[C@@H]1[C@@H]2C(=O)N(c3ccc4c(c3)OCCO4)C(=O)[C@@H]2C2c3ccccc3C=CN21 (stereo partly specified)	ALDH1A1 inh inconclusive, FBPA coupling cs -33.8
O=C1c2ccccc2NC(c2cccc(O)c2)N1O (stereo unspecified)	none (no result: GoLoco inh red, KDM4E inh, ALDH1A1 inh, NPSR antagonist)
Cc1ccc(/C=C(/C#N)C(=O)NC(C)c2ccccc2)o1 (stereo unspecified)	Sfp PPTase inh 22.4µM, KDM4E inh inconclusive, ALDH1A1 inh 14.1µM
CCOC(=O)C1=C(COC(=O)/C=C/c2cccc(OC)c2)NC(=O)NC1C (stereo unspecified)	none (no result: GoLoco inh red, KDM4E inh, ALDH1A1 inh, FBPA coupling cs, NPSR antagonist)
COc1ccc2nc(-c3ccccc3)[nH]c2c1	KDM4E inh inconclusive, ALDH1A1 inh inconclusive, FBPA coupling cs -32
COc1ccccc1C1C=C(c2ccc(C)cc2)Nc2nnnn21 (stereo unspecified)	KDM4E inh inconclusive, ALDH1A1 inh 14µM
O=C(O)CNC(=O)CC1S/C(=N/N=C2/NC(=O)CS2)NC1=O (stereo unspecified)	Sfp PPTase inh 32µM
COCCOC(=O)C1=C(C)NC(=S)NC1c1cccs1 (stereo unspecified)	ALDH1A1 inh 22.4µM
N[C@H](CS)C(=O)O	Sfp PPTase inh 32µM (no result: KDM4E inh, FBPA coupling cs, NPSR antagonist)
COc1cc2c(cc1OC)C(c1ccc(-c3ccc(Cl)c(Cl)c3)o1)=NCC2	Sfp PPTase inh 20µM, NPSR antagonist inconclusive
CC1=C(C)CS(=O)N(S(=O)(=O)c2ccccc2)C1 (stereo unspecified)	Sfp PPTase inh 14µM, ALDH1A1 inh inconclusive
CCCCC(=O)NC(c1ccccc1Cl)c1ccc2cccnc2c1O (stereo unspecified)	none (no result: GoLoco inh red, KDM4E inh, ALDH1A1 inh, NPSR antagonist)
COc1cccc(OCC(=O)NN=C2c3ccccc3-c3ccccc32)c1	Sfp PPTase inh 79µM
COc1ccc(NC(=O)N2CCN(c3ccc([N+](=O)[O-])cc3)CC2)cc1	none
COc1ccc2[nH]cc(CCNc3ccnc(-c4ccccc4Cl)n3)c2c1	ALDH1A1 inh 25µM (no result: KDM4E inh, NPSR antagonist)
COc1ccc(Oc2ncc3nc(C)c(=O)n(Cc4cccs4)c3n2)cc1	none (no result: KDM4E inh, NPSR antagonist)
COCC(=O)N(Cc1cc2ccccc2[nH]c1=O)c1ccc(OC)cc1	ALDH1A1 inh 32µM
Cc1nnc(SCC(=O)Nc2cccc(S(=O)(=O)N(C)c3ccccc3)c2)s1	none
CCN(CC)S(=O)(=O)c1cccc(C(=O)N/N=C(\C)c2ccc(O)cc2O)c1	KDM4E inh 25µM, ALDH1A1 inh inconclusive
